# Screening data (PubChem BioAssay)
# Rows were chosen to be rich in hits. Some 1.5% of all compounds tested hit in one or more screens of this group.
# TrxR1 inh: qHTS Assay for Inhibitors of Mammalian Selenoprotein Thioredoxin Reductase 1 (TrxR1): qHTS. recombinant rTrxR1, NADPH fluorescence consumption, selenite substrate. 1% of 390,000 active. Thioredoxin reductase 1, cytoplasmic (Rattus norvegicus), O89049. Potency, µM (highest dose often 114 µM), without a hit: at the top dose activity change, negative = inhibition, hits mostly inhibitors; further: potency means the concentration at half of the fitted maximal effect; nearly all actives have a fitted effect of over 65% in size
#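 Rat TrxR1 (90 nM in the dispensed reagent) was pre-reduced with 400 uM NADPH for 5 min at room temperature, then incubated with compound for 15 min. After 400 uM selenite was added, NADPH fluorescence (Ex 340/Em 450 nm) was followed for 8 min.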
# mIDH1 inhibitor: qHTS for Inhibitors of mutant isocitrate dehydrogenase 1 (IDH1): qHTS; AID 602179, 2012; Isocitrate dehydrogenase [NADP] cytoplasmic (Homo sapiens), O75874; Potency, µM (titrated, usually from 76.6 µM), without a hit: at the top dose activity change, negative = inhibition, actives largely listed as inhibitors; IDH1-R132H enzyme, NADPH consumption, diaphorase/resazurin fluorescence; 0.093% of 390,000 active; further: potency means the concentration at half of the fitted maximal effect; nearly all actives have a fitted effect of over 65% in size
#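 IDH1-R132H (0.5 ug/mL dispensed) in pH 7.5 Tris buffer was preincubated 30 min with compound, then given a substrate mix of 0.016 mM NADPH and 2 mM alpha-KG for 80 min at room temperature; remaining NADPH was read by diaphorase/resazurin fluorescence.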
# TrxR1 substrate: qHTS Assay for Substrates of Mammalian Selenoprotein Thioredoxin Reductase 1 (TrxR1): qHTS | Thioredoxin reductase 1, cytoplasmic (Rattus norvegicus), O89049 | purified TrxR1 substrate turnover, NADPH consumption readout | Potency, µM (doses to about 114 µM), without a hit: top-dose activity change, negative = substrate turnover | 0.01% of 390,000 active | AID 588456, 2011; further: potency means the concentration at half of the fitted maximal effect; nearly all actives have a fitted effect of over 50% in size
#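 Rat TrxR1, dispensed at 90 nM, was prereduced with 400 uM NADPH (final) for 5 min at ~22 deg C, then incubated with compound 15 min before 400 uM selenite. A first-read NADPH fluorescence drop versus no-compound background flagged substrates.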
# Eya2 inh: qHTS Assay for Inhibitors of the Phosphatase Activity of Eya2. Protein phosphatase EYA2 (Homo sapiens), O00167. recombinant Eya2, OMFP fluorescence dephosphorylation (OMFP is methylfluorescein phosphate). Potency, µM (titrated, usually from 76.9 µM), for the others: at the highest dose activity, negative = inhibition, actives largely listed as inhibitors. 0.006% of 330,000 active. AID 488837, 2010; further: potency means the concentration at half of the fitted maximal effect
# Target sequence (O00167 whole entry, looked up): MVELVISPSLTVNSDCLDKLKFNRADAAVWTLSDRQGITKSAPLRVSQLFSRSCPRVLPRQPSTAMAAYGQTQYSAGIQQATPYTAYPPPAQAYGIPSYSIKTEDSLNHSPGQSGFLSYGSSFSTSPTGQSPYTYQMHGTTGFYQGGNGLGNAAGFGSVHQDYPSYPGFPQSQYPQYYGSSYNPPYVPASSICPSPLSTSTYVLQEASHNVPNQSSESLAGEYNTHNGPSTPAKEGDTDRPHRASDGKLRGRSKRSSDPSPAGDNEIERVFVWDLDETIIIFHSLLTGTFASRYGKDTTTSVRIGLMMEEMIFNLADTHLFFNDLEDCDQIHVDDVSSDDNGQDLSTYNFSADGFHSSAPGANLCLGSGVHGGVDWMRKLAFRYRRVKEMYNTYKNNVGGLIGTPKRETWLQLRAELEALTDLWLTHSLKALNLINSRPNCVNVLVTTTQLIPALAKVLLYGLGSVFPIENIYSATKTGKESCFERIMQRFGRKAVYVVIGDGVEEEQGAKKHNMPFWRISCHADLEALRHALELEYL
#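 Eya2 (0.2 uM) preincubated 10 min at ambient with compound, then OMFP substrate added at 50 uM; 10 min reaction in 50 mM HEPES pH 7.5, 50 mM NaCl, 5 uM MgCl2, 0.05% BSA, 1 mM DTT. Fluorescence read at Ex 485/Em 525 nm.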
# FBPA coupling cs: qHTS Assay for Inhibitors of Fructose-1,6-bisphosphate Aldolase from Giardia Lamblia: Coupling assay counterscreen | coupling enzyme system counterscreen, AmpLite Red fluorescence | activity change, negative = inhibition, % at 58.2 µM, hits read low | 0.67% of 290,000 active | AID 2472, 2010; in the data active means activity change below about -30%
#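 Coupling enzymes only (glyceraldehyde-3-phosphate) + compound, at 57.5 uM final, 10 min RT; add substrate/coupling/AmpLite Red mix, 20 min RT; fluorescence ex 525/em 598 nm. Actives flag coupling-system interference.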
# * = called active by the depositor; ? = inconclusive; nt = not tested or not shown; ! = not confirmed by another sample; [ ] = dose if it differs, or a comment. Unless noted, the call rests on the fitted dose curve; in most records, active means well fitted curve in the direction sought with a large enough effect; inconclusive means small, poorly fitted or top-dose-only effect, or another doubt; inactive means no such curve, though single readings can be large; an effect the other way counts as inactive or inconclusive. On the % scale 0 is the no-effect control and ±100 the full control effect.
SMILES,TrxR1 inh,mIDH1 inhibitor,TrxR1 substrate,Eya2 inh,FBPA coupling cs
O=C(O)/C=C/C(=O)Nc1ccccc1C(=O)Nc1ccccc1,40µM*,20%,-2%,24%,1
O=c1[nH]c(-c2ccc(-c3cccc(Cl)c3)o2)nc2ccccc12,50µM*,nt,13%,8%,nt
COc1ccc(C(C)=O)cc1COc1ccccc1[N+](=O)[O-],35µM*,-10%,-11%,-6%,1
Cc1ccc(N2CSC3=C(C#N)C(c4cccs4)CC(=O)N3C2)cc1 (centres undefined),?,2%,-6%[57.1 µM],-4%,-28
Oc1ccc(/C=N/Nc2cc(N3CCCC3)nc(N3CCCC3)n2)cc1O,-21%,2%,-13%,-7%,-37*
COc1cc2c(C#N)c(N3CCCCC3)nc(N)c2c(N)n1,36%[57.1 µM],12%,41%[57.1 µM],9%,-52*
CCN1C(=O)[C@@H]2[C@H]3C(=CC[C@@H]2C1=O)C1(OCCCO1)[C@H]1O[C@@H]1[C@H]3O,nt,nt,nt,nt,-27
c1ccc(-c2nc(-c3ccco3)cs2)nc1,18µM*,5%,16%,4%,-1
CN(C)c1ccc(/C=C/c2sc3ccccc3[n+]2Cc2ccccc2)cc1,-7%,nt,-2%,nt,nt
Cc1csc(C)[n+]1CCC1CCCCC1,18%,nt,1%,nt,nt
CCCCCc1cc[n+](CC(=O)c2ccccc2)cc1,2%,nt,10%[0.0914 µM],nt,nt
CCN(CC)Cc1c(O)ccc2c1O/C(=C\C=C\c1ccccc1)C2=O,71µM*,2%,-13%,27%,0
Cc1ccc(N=Cc2nc(-c3ccco3)oc2O)cc1,-33%,9%,8%,-16%,-1
Nc1nc(Cl)nc2c1ncn2[C@@H]1O[C@H](COP(=O)(O)OP(=O)(O)OP(=O)(O)O)[C@@H](O)[C@H]1O,-8%[57.1 µM],nt,-1%[57.1 µM],-10%,nt
COc1ccc(C2(C(=O)c3ccccc3)C(=O)c3ccccc3C2=O)cc1,2.2µM*,8%,3%,-1%,-1
CCOC(=O)c1ccc(N2C(=O)C3C(C2=O)C(C(=O)c2ccc(Cl)cc2)N2CCCC32)cc1 (centres undefined),3.5µM*,5%,-1%,-12%,-1
COCCn1c(Br)nc2c1c(=O)n(C)c(=O)n2C,4%[57.1 µM],-9%,-2%[57.1 µM],-15%,1
O=S(=O)(c1cccc(C(F)(F)F)c1)N1CCN(c2nc(-c3ccccc3)nc3ccccc23)CC1,14%,nt,3%,nt,nt
COC(=O)c1sc(NC(=O)c2cc(-c3ccccc3)nc3ccccc23)c(C#N)c1C,-7%[57.1 µM],0%,4%[57.1 µM],8%,-73*
CCc1cccc(NC(=O)CSC2=NS(=O)(=O)c3ccccc32)c1,3.2µM*,-7%,3%[57.1 µM],7%,5
Nc1ccccc1S(=O)(=O)Nc1cccc2cccnc12,nt,nt,nt,nt,-48*
Cc1ccc(S(=O)(=O)/N=C2/C=C(Sc3ncn[nH]3)C(=O)c3ccccc32)c(C)c1,nt,nt,nt,-10%,-63*
O=C(NCc1ccco1)C(c1ccncc1)N(C(=O)Cc1cccs1)c1ccccc1 (centres undefined),-19%,-9%,-8%,3%,0
O=C1ON=C(c2cccc([N+](=O)[O-])c2)/C1=C/c1ccc(O)cc1,7.9µM*,6%,-17%[57.1 µM],-14%,3
Cc1[nH]c2ccc(C(=O)N3CCN(c4cccc(Cl)c4)CC3)cc2c1C,12%,6%,1%,-1%,0
SMILES,TrxR1 inh,mIDH1 inhibitor,TrxR1 substrate,Eya2 inh,FBPA coupling cs
O=C(/C=C/c1ccc(Br)o1)NCCCN1CCOCC1,8.9µM*,1%,-3%,5%,-7
CCOc1ccccc1-c1nnc2n1N=C(c1ccc(OC)cc1)CS2,nt,nt,nt,nt,-1
CCN1C(Br)=CCc2ccccc21,14%,nt,10%[0.0914 µM],nt,nt
O=C(c1cc(Br)ccc1O)N(Cc1ccco1)Cc1cccs1,?,nt,13%,nt,nt
CCOC(=O)/C=C1\CC(C(=O)OCC)Oc2c(OC)cccc21 (centres undefined),28µM*!,6%,3%,2%,-3
CCOc1cc(NC(=S)NCCCN2CCOCC2)c(OCC)cc1NC(=O)CC(C)C,22µM*,-3%,1%[57.1 µM],-17%,-2
O=C(/C=C/c1ccco1)Nc1ccc2nn(-c3ccccc3)nc2c1,56µM*,10%,-5%,-3%,-1
CC1CCCC(C)N1C(=O)COC(=O)/C=C/c1ccco1 (centres undefined),50µM*,3%,3%,7%,nt
CC(=O)CC[N+](C)(C)C,2.2µM*,-1%,-2%,nt,nt
O=C1/C(=C\c2ccco2)CCC/C1=C\c1ccco1,2.2µM*,0%,-6%,6%,-12
S=C(Nc1ccccc1)N1CCCCCC1,3%[57.1 µM],0%,11%[57.1 µM],3%,3
COC(=O)C/C=C1\c2ccc3c(c2[C@@H](OC)[C@@H]1C)OCO3,nt,nt,nt,nt,0
O=C1[C@H](Cc2ccccc2)NC/C=C\C[C@H](c2ccco2)N1Cc1ccccc1,-30%,nt,-3%,nt,nt
CCCC[n+]1ccn(-c2nc3ccccc3nc2[N-]S(=O)(=O)c2ccc(Cl)cc2)c1,5%[57.1 µM],21%,21%[57.1 µM],-12%,0
O=C(CNc1cccc2ccccc12)N/N=C/C=C/c1ccco1,10%[57.1 µM],2%,-1%[57.1 µM],4%,-5
Nc1cnccc1C(=O)O,?,4%,86%,-1%,-51*
COc1cccc(-c2nnc3n2N=C(c2c(OC)cccc2OC)CS3)c1OC,nt,nt,nt,nt,4
